Data reported in publication PMC7862700, “An all-to-all approach to the identification of sequence-specific readers for epigenetic DNA modifications on cytosine”.

Key:
Experiment in all cases: DAPPL (digital affinity profiling via proximity ligation, sequencing); 10 mM Tris-HCl pH 7.5, 50 mM NaCl, 1 mM DTT, 4% glycerol, room temperature, 30 min; GST-TFs on glutathione beads, 16-mer random dsDNA library, 0.1% formaldehyde crosslink after washing; high values mean tight binding
Settings in all cases: protein: recombinant; tags: N-terminal GST; dsDNA, one strand shown
[1] = biological target: T1, ERF (Homo sapiens, UniProt P50548 1-548)
T1 sequence: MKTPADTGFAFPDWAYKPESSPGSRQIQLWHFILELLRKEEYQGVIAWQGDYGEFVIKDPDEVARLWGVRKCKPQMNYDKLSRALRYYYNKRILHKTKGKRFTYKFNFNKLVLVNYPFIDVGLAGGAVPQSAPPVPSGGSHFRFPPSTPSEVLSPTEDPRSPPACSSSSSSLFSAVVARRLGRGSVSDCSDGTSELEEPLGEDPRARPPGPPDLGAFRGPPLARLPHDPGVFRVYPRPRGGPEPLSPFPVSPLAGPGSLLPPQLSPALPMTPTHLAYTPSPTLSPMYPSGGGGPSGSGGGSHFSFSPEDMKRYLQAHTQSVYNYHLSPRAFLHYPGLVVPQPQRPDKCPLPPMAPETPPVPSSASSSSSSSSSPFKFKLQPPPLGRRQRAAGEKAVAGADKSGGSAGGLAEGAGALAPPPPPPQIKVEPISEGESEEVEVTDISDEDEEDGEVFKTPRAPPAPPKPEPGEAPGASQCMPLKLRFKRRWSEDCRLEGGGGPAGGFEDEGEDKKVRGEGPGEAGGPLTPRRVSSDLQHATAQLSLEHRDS
Method in brief: (§1)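 Binding signal is each hexamer's read frequency for a factor divided by its frequency in the tag-only sample. The factors were GST-fused human transcription factors from yeast, captured on glutathione beads, DNA-barcoded and pooled with that sample. Pools were incubated with 200 nmole of a random double-stranded 16-mer DNA library in Tris/NaCl/DTT/glycerol buffer at room temperature for 30 min, then washed, crosslinked with 0.1% formaldehyde, proximity-ligated with BsaI/T4 ligase (1 h, 37 °C), PCR-amplified and sequenced on an Illumina NextSeq500.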

[2] = biological target: T2, ETV3L (Homo sapiens, UniProt Q6ZN32 1-361)
T2 sequence: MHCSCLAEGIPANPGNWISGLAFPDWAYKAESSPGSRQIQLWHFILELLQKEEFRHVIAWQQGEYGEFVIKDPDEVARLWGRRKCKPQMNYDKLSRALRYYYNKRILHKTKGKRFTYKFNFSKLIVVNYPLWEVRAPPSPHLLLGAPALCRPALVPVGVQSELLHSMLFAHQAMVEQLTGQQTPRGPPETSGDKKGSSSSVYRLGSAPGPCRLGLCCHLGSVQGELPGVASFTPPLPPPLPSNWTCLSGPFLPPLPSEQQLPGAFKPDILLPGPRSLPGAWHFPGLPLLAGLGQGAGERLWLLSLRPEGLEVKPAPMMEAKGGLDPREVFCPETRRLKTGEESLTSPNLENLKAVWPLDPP
Method in brief: as §1

[3] = biological target: T3, ETS2 (Homo sapiens, UniProt P15036 1-469)
T3 sequence: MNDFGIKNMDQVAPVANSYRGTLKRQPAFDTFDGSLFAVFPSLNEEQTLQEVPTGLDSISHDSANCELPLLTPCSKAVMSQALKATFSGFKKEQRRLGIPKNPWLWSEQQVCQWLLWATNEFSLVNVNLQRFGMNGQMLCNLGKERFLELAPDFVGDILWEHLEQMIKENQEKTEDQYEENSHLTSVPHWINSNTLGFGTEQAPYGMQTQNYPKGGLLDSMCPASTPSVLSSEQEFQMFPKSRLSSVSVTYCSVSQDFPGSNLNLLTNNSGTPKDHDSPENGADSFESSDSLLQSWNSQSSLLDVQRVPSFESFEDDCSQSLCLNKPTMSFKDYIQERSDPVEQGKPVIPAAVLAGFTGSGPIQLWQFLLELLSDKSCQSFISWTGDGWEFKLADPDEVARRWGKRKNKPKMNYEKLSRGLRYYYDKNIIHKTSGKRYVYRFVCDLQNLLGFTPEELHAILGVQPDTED
Method in brief: as §1

[4] = biological target: T4, SPDEF (Homo sapiens, UniProt O95238 1-335)
T4 sequence: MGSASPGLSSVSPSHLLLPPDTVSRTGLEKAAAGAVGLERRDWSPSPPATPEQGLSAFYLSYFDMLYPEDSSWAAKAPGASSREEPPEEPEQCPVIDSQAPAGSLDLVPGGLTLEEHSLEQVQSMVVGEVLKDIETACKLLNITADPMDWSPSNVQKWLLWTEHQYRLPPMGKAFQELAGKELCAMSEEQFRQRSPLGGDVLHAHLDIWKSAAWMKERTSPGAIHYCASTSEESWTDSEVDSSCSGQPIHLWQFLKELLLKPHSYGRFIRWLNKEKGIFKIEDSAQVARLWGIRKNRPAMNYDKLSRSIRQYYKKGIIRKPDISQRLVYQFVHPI
Method in brief: as §1

[5] = biological target: T5, ETV7 (Homo sapiens, UniProt Q9Y603 1-341)
T5 sequence: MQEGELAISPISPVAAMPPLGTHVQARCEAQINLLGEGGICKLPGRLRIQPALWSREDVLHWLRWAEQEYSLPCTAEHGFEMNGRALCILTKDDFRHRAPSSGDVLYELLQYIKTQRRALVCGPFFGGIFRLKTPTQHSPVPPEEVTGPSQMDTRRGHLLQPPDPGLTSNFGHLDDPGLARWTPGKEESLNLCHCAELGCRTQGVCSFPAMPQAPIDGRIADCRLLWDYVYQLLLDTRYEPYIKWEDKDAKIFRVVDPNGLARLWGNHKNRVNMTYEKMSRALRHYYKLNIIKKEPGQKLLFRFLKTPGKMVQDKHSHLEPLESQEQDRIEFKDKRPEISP
Method in brief: as §1

[6] = biological target: T6, ELF5 (Homo sapiens, UniProt Q9UKW6-2 1-255)
T6 sequence: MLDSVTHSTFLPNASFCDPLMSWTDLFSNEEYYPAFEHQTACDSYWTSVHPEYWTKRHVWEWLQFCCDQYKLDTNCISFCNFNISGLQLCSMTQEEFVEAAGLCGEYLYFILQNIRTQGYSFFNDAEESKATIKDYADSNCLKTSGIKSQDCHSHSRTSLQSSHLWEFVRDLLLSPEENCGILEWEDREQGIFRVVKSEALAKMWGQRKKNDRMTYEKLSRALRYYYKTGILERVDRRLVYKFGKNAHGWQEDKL
Method in brief: as §1

[7] = biological target: T7, ETV3 (Homo sapiens, UniProt P41162-2 1-143)
T7 sequence: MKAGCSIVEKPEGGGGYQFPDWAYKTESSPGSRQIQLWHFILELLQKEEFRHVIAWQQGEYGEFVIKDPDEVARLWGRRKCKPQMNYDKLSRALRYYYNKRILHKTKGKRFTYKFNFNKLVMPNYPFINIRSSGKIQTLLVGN
Method in brief: as §1

[8] = biological target: ETV6 (Homo sapiens, UniProt P41212 1-452)
Sequence of ETV6 (P41212 whole entry): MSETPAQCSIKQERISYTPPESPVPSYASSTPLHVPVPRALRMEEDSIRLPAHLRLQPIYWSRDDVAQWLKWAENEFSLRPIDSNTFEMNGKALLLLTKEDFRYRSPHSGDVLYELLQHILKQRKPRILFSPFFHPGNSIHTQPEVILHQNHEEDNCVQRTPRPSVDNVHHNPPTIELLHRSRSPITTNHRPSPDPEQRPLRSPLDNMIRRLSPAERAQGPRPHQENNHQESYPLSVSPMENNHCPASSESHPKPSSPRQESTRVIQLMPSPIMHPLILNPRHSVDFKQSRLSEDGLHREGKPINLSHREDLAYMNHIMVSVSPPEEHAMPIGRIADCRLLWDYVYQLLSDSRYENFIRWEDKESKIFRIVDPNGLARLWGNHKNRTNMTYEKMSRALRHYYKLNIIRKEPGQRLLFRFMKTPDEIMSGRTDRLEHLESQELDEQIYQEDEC
Method in brief: as §1

Sequence | binding signal [1] | binding signal [2] | binding signal [3] | binding signal [4] | binding signal [5] | binding signal [6] | binding signal [7] | binding signal [8]
CCGGCC | 1.06 fold enrichment (6-mer frequency, TF over GST control) | 1.19 fold enrichment (6-mer frequency, TF over GST control) | 1.05 fold enrichment (6-mer frequency, TF over GST control) | 1.38 fold enrichment (6-mer frequency, TF over GST control) | 1.16 fold enrichment (6-mer frequency, TF over GST control) | 1.22 fold enrichment (6-mer frequency, TF over GST control) | 1.24 fold enrichment (6-mer frequency, TF over GST control) | 1.11 fold enrichment (6-mer frequency, TF over GST control)
CACCCT | 1.09 fold enrichment (6-mer frequency, TF over GST control) | 1.26 fold enrichment (6-mer frequency, TF over GST control) | 1.09 fold enrichment (6-mer frequency, TF over GST control) | 1.13 fold enrichment (6-mer frequency, TF over GST control) | 1.04 fold enrichment (6-mer frequency, TF over GST control) | 1.11 fold enrichment (6-mer frequency, TF over GST control) | 1.24 fold enrichment (6-mer frequency, TF over GST control) | 1.05 fold enrichment (6-mer frequency, TF over GST control)
CACCCG | 1.25 fold enrichment (6-mer frequency, TF over GST control) | 1.32 fold enrichment (6-mer frequency, TF over GST control) | 1.19 fold enrichment (6-mer frequency, TF over GST control) | 1.28 fold enrichment (6-mer frequency, TF over GST control) | 1.15 fold enrichment (6-mer frequency, TF over GST control) | 1.19 fold enrichment (6-mer frequency, TF over GST control) | 1.25 fold enrichment (6-mer frequency, TF over GST control) | 1.11 fold enrichment (6-mer frequency, TF over GST control)
GCACAT | 1.2 fold enrichment (6-mer frequency, TF over GST control) | 1.19 fold enrichment (6-mer frequency, TF over GST control) | 1.12 fold enrichment (6-mer frequency, TF over GST control) | 1.28 fold enrichment (6-mer frequency, TF over GST control) | 1.07 fold enrichment (6-mer frequency, TF over GST control) | 1.1 fold enrichment (6-mer frequency, TF over GST control) | 1.15 fold enrichment (6-mer frequency, TF over GST control) | 1.14 fold enrichment (6-mer frequency, TF over GST control)
TTGTCC | 1.35 fold enrichment (6-mer frequency, TF over GST control) | 1.43 fold enrichment (6-mer frequency, TF over GST control) | 1.38 fold enrichment (6-mer frequency, TF over GST control) | 1.45 fold enrichment (6-mer frequency, TF over GST control) | 1.25 fold enrichment (6-mer frequency, TF over GST control) | 1.39 fold enrichment (6-mer frequency, TF over GST control) | 1.36 fold enrichment (6-mer frequency, TF over GST control) | 1.32 fold enrichment (6-mer frequency, TF over GST control)
ATGTGT | 1.15 fold enrichment (6-mer frequency, TF over GST control) | 1.1 fold enrichment (6-mer frequency, TF over GST control) | 1.17 fold enrichment (6-mer frequency, TF over GST control) | 1.23 fold enrichment (6-mer frequency, TF over GST control) | 1.09 fold enrichment (6-mer frequency, TF over GST control) | 1.04 fold enrichment (6-mer frequency, TF over GST control) | 1.01 fold enrichment (6-mer frequency, TF over GST control) | 1.12 fold enrichment (6-mer frequency, TF over GST control)
TAGAAT | 1.17 fold enrichment (6-mer frequency, TF over GST control) | 1.09 fold enrichment (6-mer frequency, TF over GST control) | 1.06 fold enrichment (6-mer frequency, TF over GST control) | 1.07 fold enrichment (6-mer frequency, TF over GST control) | 1.13 fold enrichment (6-mer frequency, TF over GST control) | 1.08 fold enrichment (6-mer frequency, TF over GST control) | 1.05 fold enrichment (6-mer frequency, TF over GST control) | 1.15 fold enrichment (6-mer frequency, TF over GST control)
TTACCG | 1.05 fold enrichment (6-mer frequency, TF over GST control) | 1.03 fold enrichment (6-mer frequency, TF over GST control) | 1.19 fold enrichment (6-mer frequency, TF over GST control) | 1.21 fold enrichment (6-mer frequency, TF over GST control) | 1.17 fold enrichment (6-mer frequency, TF over GST control) | 1.3 fold enrichment (6-mer frequency, TF over GST control) | 1.23 fold enrichment (6-mer frequency, TF over GST control) | 1.25 fold enrichment (6-mer frequency, TF over GST control)
GCTCTT | 1.5 fold enrichment (6-mer frequency, TF over GST control) | 1.73 fold enrichment (6-mer frequency, TF over GST control) | 1.41 fold enrichment (6-mer frequency, TF over GST control) | 1.34 fold enrichment (6-mer frequency, TF over GST control) | 1.56 fold enrichment (6-mer frequency, TF over GST control) | 1.52 fold enrichment (6-mer frequency, TF over GST control) | 1.48 fold enrichment (6-mer frequency, TF over GST control) | 1.45 fold enrichment (6-mer frequency, TF over GST control)
